High-throughput results deposited in PubChem BioAssay by several laboratories.
Only some compounds are listed: those with a hit (about 1.3% of all), similar ones and a draw of the others.
m-calpain inh = calpain II (pig) inhibition; inhibition, % at 16 µM; actives 0.37% (n = 220,000); purified calpain II, fluorogenic peptide substrate, 30 min; AID 1236;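 active = inhibition above about 50%, limit read from the data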
S1P3 antag = S1P3 (human) receptor antagonism. inhibition, % at 4.98 µM. Q99500. AID 485. actives 0.27% (n = 170,000). CHO S1P3 NFAT-BLA reporter, FRET fluorescence, antagonist mode;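 active = inhibition above the plate cutoff, the mean inhibition of test wells on that plate plus 3 SD, cut at about 28% in these data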;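 note: cells challenged with S1P at its EC80 of 0.8 µM; blue over green emission ratio from cleaved BLA substrate after 4 h stimulation; 0% = S1P-stimulated wells and 100% = unstimulated DMSO-only wells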
Target sequence (Q99500 whole entry, looked up): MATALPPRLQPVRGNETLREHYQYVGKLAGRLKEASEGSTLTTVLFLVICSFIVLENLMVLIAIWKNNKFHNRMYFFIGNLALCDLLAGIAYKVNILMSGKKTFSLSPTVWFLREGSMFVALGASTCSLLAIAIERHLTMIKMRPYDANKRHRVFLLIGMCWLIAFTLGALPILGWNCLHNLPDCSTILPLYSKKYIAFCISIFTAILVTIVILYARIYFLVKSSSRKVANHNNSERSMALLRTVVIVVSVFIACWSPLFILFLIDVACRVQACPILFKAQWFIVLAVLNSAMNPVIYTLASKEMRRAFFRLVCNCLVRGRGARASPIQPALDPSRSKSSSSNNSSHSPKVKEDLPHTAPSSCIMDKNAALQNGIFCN
PERK inhibitor = blocks human PERK kinase. CHO PERK-DD fusion, SEAP luminescence translation reporter. inhibition, % at 5.6 µM. actives 0.17% (n = 220,000);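 active = inhibition above the mean inhibition of all tested compounds plus 3 SD, set separately per screening campaign, cut at about 2.9% in these data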;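 note: PERK kinase domain activated by AP20187 dimerizer at 100 nM; 0% = DMSO with dimerizer and 100% = rapamycin at 8.4 µM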
S1P4 antag = antagonists of human S1P4 receptor. O95977. S1P4-expressing cells, antagonist mode, reporter read-out. inhibition, % at 4.98 µM. actives 0.26% (n = 220,000); in the data active = inhibition above about 29%;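 note: 0% = wells stimulated with agonist and 100% = vehicle wells without agonist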
S1P4 agonist = agonists of human S1P4 receptor. S1P4-expressing cell line, agonist reporter assay. activation, % at 4.98 µM. actives 0.35% (n = 220,000). AID 1509; in the data active = activation above about 11%;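 note: 0% = DMSO vehicle and 100% = reference agonist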
* marks the source's active call; other numbers are inactive results; ! = not active in a repeat.

Results for CC(C)CC(=O)Nc1nnc(SCC(=O)Nc2ccc(F)cc2)s1 ?
m-calpain inh: 54.0*; S1P3 antag: -19.8; PERK inhibitor: 0.5; S1P4 antag: 7.7; S1P4 agonist: -0.1

What do the screens show for `CCn1c(SCC(=O)c2ccc(O)c(O)c2)nnc1-c1ccccc1OC`?
m-calpain inh: -62.7; S1P3 antag: 73.8*; PERK inhibitor: -0.3; S1P4 antag: 7.6; S1P4 agonist: -0.8

Results for CCN(CC)CCCNC(=S)N(Cc1cccnc1)Cc1cc2cc(C)ccc2[nH]c1=O ?
m-calpain inh: 16.5; S1P3 antag: -9.0; PERK inhibitor: -0.1; S1P4 antag: 10.4; S1P4 agonist: -1.0

Results for N#Cc1ccsc1NC(=O)CN1CCCCCC1 ?
m-calpain inh: -0.2; PERK inhibitor: 0.6; S1P4 antag: 5.2; S1P4 agonist: -0.4

Results for Cc1nnc(Oc2ccccc2F)c2ccccc12 ?
m-calpain inh: 61.4*; S1P3 antag: -29.2; PERK inhibitor: 0.4; S1P4 antag: -1.4; S1P4 agonist: -3.7

What do the screens show for `COc1cccc(CNc2ccc([N+](=O)[O-])c(NCC(=O)O)n2)c1`?
m-calpain inh: 88.8*; S1P3 antag: -5.1; PERK inhibitor: 2.3; S1P4 antag: -2.4; S1P4 agonist: 0.6

How did CC(=O)Nc1ccc(NC(=O)C(C)n2nc(C)c([N+](=O)[O-])c2C)cc1 (stereo not drawn) do in these assays?
m-calpain inh: -3.0; S1P3 antag: -13.2; PERK inhibitor: 3.0*; S1P4 antag: 1.5; S1P4 agonist: -0.5

How did Cc1cc(C)c(N2C(=O)C3C4CC(=O)C(c5ccccc54)C3C2=O)c(C)c1 (stereo not drawn) do in these assays?
m-calpain inh: -19.2; S1P3 antag: 1.4; PERK inhibitor: 0.2; S1P4 antag: -11.0; S1P4 agonist: 2.5

What do the screens show for `Cc1ccc(-c2nc(N)sc2-c2ccc(C)cc2)cc1`?
m-calpain inh: 61.6*; S1P3 antag: 3.4; PERK inhibitor: 0.1; S1P4 antag: -7.1; S1P4 agonist: 1.9

Results for N#Cc1nc(COc2cccc(Cl)c2)oc1N1CCN(c2ccccc2)CC1 ?
m-calpain inh: 30.3; S1P3 antag: -5.9; PERK inhibitor: 1.2; S1P4 antag: -5.3; S1P4 agonist: -1.1

Results for O=C(NCc1ccco1)C1CCN(C(=O)c2cc3sccc3n2Cc2ccc(Cl)cc2)CC1 ?
m-calpain inh: 56.6*; S1P3 antag: 6.9; PERK inhibitor: -1.1; S1P4 antag: 0.7; S1P4 agonist: -0.9

What do the screens show for `C=CCN(c1ccccc1Cl)S(=O)(=O)c1cc(C(=O)N2CCCC2)ccc1Cl`?
m-calpain inh: -5.3; S1P3 antag: 8.0; PERK inhibitor: -0.9; S1P4 antag: -14.7; S1P4 agonist: -3.7

What do the screens show for `C=CCNC(=S)N/N=C/c1cccc([N+](=O)[O-])c1`?
m-calpain inh: 63.5*; S1P3 antag: -9.2; PERK inhibitor: 0.4; S1P4 antag: 19.5; S1P4 agonist: 1.4

What do the screens show for `CCOc1ccccc1NC1c2ccccc2C(=O)N1Cc1ccco1` (stereo not drawn)?
m-calpain inh: -10.7; S1P3 antag: 1.4; PERK inhibitor: 0.0; S1P4 antag: -11.1; S1P4 agonist: -0.2

What do the screens show for `NC(N)=N/N=C/c1cccc([N+](=O)[O-])c1O`?
m-calpain inh: 23.5; S1P3 antag: 1.9; PERK inhibitor: -0.8; S1P4 antag: -6.2; S1P4 agonist: -1.4

Results for Cc1ccc(S(=O)(=O)N2CCCCC2)cc1NC(=O)COC(=O)c1ccc2c(c1)OCO2 ?
m-calpain inh: 55.5*; S1P3 antag: -3.8; PERK inhibitor: 0.9; S1P4 antag: 2.8; S1P4 agonist: 1.3

What do the screens show for `CCNC1=C(Cl)C(=O)c2ccccc2C1=O`?
m-calpain inh: 50.2*; PERK inhibitor: 0.8; S1P4 antag: 5.7; S1P4 agonist: 2.4

What do the screens show for `CC1Cc2ccccc2N1C(=O)CSc1nccc(=O)[nH]1` (stereo not drawn)?
m-calpain inh: -14.8; S1P3 antag: 0.3; PERK inhibitor: 0.7; S1P4 antag: -9.0; S1P4 agonist: 0.2

What do the screens show for `COc1ccc(N2C(=O)N(Cc3ccc(C)cc3)c3ccccc3S2(=O)=O)cc1`?
m-calpain inh: 50.2*; S1P3 antag: 0.3; PERK inhibitor: 0.0; S1P4 antag: -17.1; S1P4 agonist: 3.1

What do the screens show for `COc1cccc(CN2CCNC(=O)C2CC(=O)NCc2cn3ccccc3n2)c1OC` (stereo not drawn)?
m-calpain inh: -26.6; S1P3 antag: -18.5; PERK inhibitor: 3.0*; S1P4 antag: -8.2; S1P4 agonist: 0.2

Results for CCCCc1c(C)nc2c(OC)cccc2c1SCC(=O)O ?
m-calpain inh: 7.9; S1P3 antag: 5.0; PERK inhibitor: 4.2*; S1P4 antag: -8.3; S1P4 agonist: -1.0

How did Cc1ccc(CNS(=O)(=O)c2ccc3c(c2)CCN3C(=O)CCCC(=O)O)cc1 do in these assays?
m-calpain inh: -14.9; S1P3 antag: 0.3; PERK inhibitor: 1.6; S1P4 antag: -18.6; S1P4 agonist: 1.9

What do the screens show for `CCOC(=O)c1ncn2c1CN(C)C(=O)c1cc(F)ccc1-2`?
m-calpain inh: 7.7; S1P3 antag: -31.0; PERK inhibitor: 3.1*!; S1P4 antag: -1.2; S1P4 agonist: 1.3

What do the screens show for `Cc1cccc(/C=C/C(=O)c2ccc(N3CCOCC3)cc2)c1`?
m-calpain inh: 53.3*; S1P3 antag: 1.3; PERK inhibitor: -0.8; S1P4 antag: -9.7; S1P4 agonist: -0.1

How did COc1ccc(CCN2C(=O)NC(NS(=O)(=O)c3ccc(NC(C)=O)cc3)(C(F)(F)F)C2=O)cc1OC (stereo not drawn) do in these assays?
m-calpain inh: 7.0; S1P3 antag: -0.4; PERK inhibitor: -0.3; S1P4 antag: -13.1; S1P4 agonist: -1.4

How did O=[N+]([O-])c1cccc(/C=N\N=C2c3ccccc3-c3ccccc32)c1O do in these assays?
m-calpain inh: 60.7*; S1P3 antag: 6.8; PERK inhibitor: 1.6; S1P4 antag: -8.5; S1P4 agonist: 0.2

Results for CN(C)c1nc(N)c([N+](=O)[O-])c(NCC2CCCO2)n1 (stereo not drawn) ?
m-calpain inh: 11.5; S1P3 antag: -10.2; PERK inhibitor: 0.1; S1P4 antag: -24.7; S1P4 agonist: 1.9

Results for CCN(CC)S(=O)(=O)c1cccc(NC(=O)CN(C)Cc2cccc(OC)c2)c1 ?
m-calpain inh: 5.9; S1P3 antag: 9.6; PERK inhibitor: -1.5; S1P4 antag: -1.1; S1P4 agonist: -0.8

Results for c1ccc2c(NCCCN3CCOCC3)c3ccccc3nc2c1 ?
m-calpain inh: -36.4; S1P3 antag: -13.2; PERK inhibitor: -0.1; S1P4 antag: -31.9; S1P4 agonist: 11.5*

How did C/C(=N\OC(=O)c1ccccc1F)c1nccs1 do in these assays?
m-calpain inh: -2.0; PERK inhibitor: 3.4*; S1P4 antag: -2.9; S1P4 agonist: 0.5

What do the screens show for `CCCCN(C)C(=O)c1cn(C)c2ccc(S(=O)(=O)N(C)C)cc2c1=O`?
m-calpain inh: 11.2; S1P3 antag: 86.7*; PERK inhibitor: -0.3; S1P4 antag: 2.7; S1P4 agonist: 0.0

How did Cc1nc(N2CCN(Cc3ccccc3)CC2)nc2c1C(=O)CC(c1ccco1)C2 (stereo not drawn) do in these assays?
m-calpain inh: 24.0; S1P3 antag: 20.6; PERK inhibitor: -0.7; S1P4 antag: -5.8; S1P4 agonist: 2.2

Results for O=C(O)Cn1cnc2c(=S)nc[nH]c21 ?
m-calpain inh: 2.1; S1P3 antag: 12.0; PERK inhibitor: 3.7*; S1P4 antag: -13.8; S1P4 agonist: 2.3

How did CC(C)(C)Nc1nc2ccc([N+](=O)[O-])cc2o1 do in these assays?
m-calpain inh: -12.5; S1P3 antag: 12.3; PERK inhibitor: -1.0; S1P4 antag: -8.8; S1P4 agonist: 1.4
